From PubChem BioAssay

What follows are molecules tested against Calmodulin-1 (Homo sapiens) (UniProt P0DP23) (assay: CALM1 binders on microarrays, EGTA buffer, profiling panel, biochemical, small-molecule microarray, Cy5-labelled CALM1 (AID 1111;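 further: labelled calmodulin applied in Tris saline Tween buffer holding calcium plus EGTA and DTT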)). Conditions: Cy5-CALM1 binding fluorescence, higher = more signal.

Compound	composite z-score
[N-]=[N+]=Nc1ccccc1C[C@]1(C(=O)O)N=C(c2ccc(OCCCO)cc2)O[C@H]1c1ccccc1	0.163
CN1C(=O)[C@@]2(Cc3ccccc3)N=C(c3ccc(OCCCO)cc3)O[C@H]2c2ccccc21	0.329
NC(=O)[C@@H]1[C@H]2C(=O)O[C@H](c3ccccc3)[C@H](c3ccccc3)N2[C@H](c2ccc(OCCO)cc2)[C@@]12C(=O)Nc1ccc(C#CCCO)cc12	1.09
Cc1ccc(S[C@]2(C(=O)NC(C)C)CC(=O)N(Cc3ccccc3Cl)[C@@H]2c2ccc(CO)cc2)cc1	-0.142
CC(C)=CCCC(C)=CC(O)C1C=CC2C(=O)N(c3ccccc3)C(=O)C2N1Nc1ccccc1F (stereo not given)	1.67
COc1cc2c(cc1OC)CN(C(=O)[C@@H]1[C@H]3C(=O)O[C@H](c4ccccc4)[C@H](c4ccccc4)N3[C@H](c3ccc(O)cc3)[C@@]13C(=O)Nc1ccc(C#CCCO)cc13)CC2	0.758
COc1cc(NN2C(C(O)C3CCCCC3)C=CC3C(=O)N(C)C(=O)C32)cc(OC)c1OC (stereo not given)	2.01
CC(C)C(CO)N1C(=O)[C@@H]2[C@H]3C(=O)OCC=C[C@H]3OC23C=CCN(C(C)(C)C)C(=O)[C@@H]13 (stereo not given in full)	-0.907
COC(=O)[C@@]1(Cc2ccc(OC)cc2)[C@H]2c3cc(C(=O)N4CCCC4)n(Cc4ccc(S(C)(=O)=O)cc4)c3C[C@H]2CN1C(=O)c1ccccc1	2.06
CCCNC(=O)[C@@]1(Sc2ccc(C)cc2)CC(=O)N(C2CCCCC2)[C@@H]1c1ccc(CO)cc1I	1.42
CO[C@H]1O[C@H](CO)[C@@H](OC(=O)Nc2ccc(C#N)cc2)[C@@H]2OC(=O)[C@H](Cc3cccc(Br)c3)C/C=C/C[C@@H](Cc3cccc(Br)c3)C(=O)O[C@@H]12	0.211
COCCOC(=O)N1C(=O)[C@@]2(c3cc(C#CC4(O)CCCCCC4)ccc31)[C@H](C(=O)N1CCN(c3ncccn3)CC1)[C@H]1C(=O)O[C@H](c3ccccc3)[C@H](c3ccccc3)N1[C@@H]2c1ccccc1OCCO	0.348
CCCC=C(CCC)[C@@H](NC(=O)CCc1ccccc1)c1ccc(C(F)(F)F)cc1	1.58
CC(C)[C@H]1NC(=O)[C@@]23C(=O)N[C@@H](Cc4ccccc4)C2[C@H](C)[C@@]2(C)O[C@H]2C3/C=C/CCC/C=C/CNC(=O)[C@H](Cc2ccccc2)NC1=O (stereo not given in full)	-0.773
CCCCNC(=O)c1ccc(C#C[Si](C(C)C)(C(C)C)C(C)C)c(OC(C)=O)c1	0.367
C=C(/C(=C/C[C@H](OC(=O)c1ccncc1)c1ccccc1OCCO)c1cnc2ccccc2c1)C(C)C	0.547
COc1cc(NN2C(C(O)c3cc(OC)c(OC)c(OC)c3)C=CC3C(=O)N(c4ccccc4)C(=O)C32)cc(OC)c1OC (stereo not given)	2.02
COC(=O)[C@@]1(Cc2ccccc2)[C@H]2c3cc(C(=O)N4CCCC4)n(CCSCCO)c3C[C@H]2CN1C(=O)c1ccccc1	2.26

Compound	composite z-score
COCCOC(=O)N1C(=O)[C@@]2(c3cc(C#Cc4ccc(OC)cc4)ccc31)[C@H](c1ccc(OCCO)cc1)N1[C@H](c3ccccc3)[C@H](c3ccccc3)OC(=O)[C@H]1[C@@H]2C(=O)Nc1nc2ccccc2s1	1.91
COCCOC(=O)N1C(=O)[C@@]2(c3cc(C#CCC(C(=O)OC)C(=O)OC)ccc31)[C@H](c1ccc(O)cc1)N1[C@H](c3ccccc3)[C@H](c3ccccc3)OC(=O)[C@H]1[C@@H]2C(=O)NC[C@H](O)c1ccccc1	1.91
CCCCCCCCCCC(O)C1C=CC2C(=O)N(c3ccccc3)C(=O)C2N1Nc1ccccc1F (stereo not given)	1.03
COc1ccc(C(O)C2C=CC3C(=O)N(c4ccccc4)C(=O)C3N2Nc2ccc(C(C)C)cc2)c2ccccc12 (stereo not given)	1.17
O=C1C2C=CC(C(O)c3cc(C(F)(F)F)cc(C(F)(F)F)c3)N(Nc3ccccc3F)C2C(=O)N1c1ccccc1 (stereo not given)	0.896
C=C(CCCC)C(=O)CC[C@@H](OC(=O)c1cccnc1)c1ccc(OCCO)cc1	-0.588
C=C(/C(=C/C[C@@H](OC(=O)c1ccncc1)c1cccc(OCCO)c1)c1cnc2ccccc2c1)C(C)C	0.0848
CC(C)CNC(=O)[C@@]1(c2ccc([N+](=O)[O-])cc2)CC(=O)N(C2CCCCC2)[C@@H]1c1ccc(CO)cc1	0.1
C[C@]1(C(=O)O)c2ccccc2C(=O)N(Cc2ccc(OC(F)(F)F)cc2)[C@H]1c1ccc(CO)cc1	1.03
C=C(COC)C(=O)CC[C@H](OC(=O)c1cccnc1)c1ccc(CO)o1	-0.502
COCCOC(=O)N1C(=O)[C@@]2(c3cc(C#CCC(C(=O)OC)C(=O)OC)ccc31)[C@H](C(=O)NC[C@H](O)c1ccccc1)[C@H]1C(=O)O[C@H](c3ccccc3)[C@H](c3ccccc3)N1[C@@H]2c1ccc(O)cc1	1.65
Cc1cccc([C@H]2C[C@H]3C(Br)=C[C@@H]2C(=O)[C@]32CO2)c1	-0.206
C=CCC(OC(C)=O)[C@@H]1[C@@H](N(Cc2ccc(-c3cccc(C(F)(F)F)c3)o2)C(=O)c2cccc3ccccc23)c2cc(OCCCO)ccc2N1C(=O)Cc1ccc(OC)cc1 (stereo not given in full)	-0.534
CC(C)C[C@@H]1NC(=O)[C@@]23C(=O)N[C@@H](Cc4ccccc4)C2[C@H](C)[C@@]2(C)O[C@H]2C3/C=C/C/C=C\CNC(=O)[C@@H](C)NC1=O (stereo not given in full)	-0.463
CCOC(=O)C1=CCN(S(=O)(=O)c2ccc(C)cc2)C1c1ccccc1 (stereo not given)	-0.263
COCCOC(=O)N1C(=O)[C@@]2(c3ccccc31)[C@H](c1ccccc1OCCO)N1[C@H](c3ccccc3)[C@H](c3ccccc3)OC(=O)[C@H]1[C@@H]2C(N)=O	1.93
C=C(COC)C(=O)CC[C@@H](OC(=O)c1cccnc1)c1ccccc1OCCO	-1.08
